About 79,000 compounds went through this panel and 15% of them were active in at least one assay; those are over-represented in the sample as a whole. Active and inactive are the calls of the source. No stated cut-off is given here; in the data, active means growth inhibition above about 70%; inactive means the rest.
How the values were obtained:
[1] = NCI Yeast Anticancer Drug Screen. Data for the wt1 strain (AID 149);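 further: 0% = growth of vehicle-treated wt1 cultures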; conditions: S. cerevisiae wt1 strain (SPY 50644) growth inhibition, hits give high values
Procedure, shortened: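 Using yeast strain wt1, compound-induced growth inhibition was determined against vehicle-treated cultures.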

[2] = NCI Yeast Anticancer Drug Screen. Data for the rad50 strain (AID 155);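 further: 0% = growth of vehicle-only cultures of the same strain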; conditions: S. cerevisiae rad50 strain growth inhibition, hits give high values
Procedure, shortened: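 Relative growth inhibition (compound vs vehicle) was measured in yeast with a defined repair-gene alteration.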

[3] = NCI Yeast Anticancer Drug Screen. Data for the mec2-1 strain (AID 157); conditions: S. cerevisiae mec2-1 strain, hits give high values
Procedure, shortened: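 Mutant yeast (mec2-1) grown with compound; growth inhibition relative to vehicle control reported.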

[4] = NCI Yeast Anticancer Drug Screen. Data for the rad14 strain (AID 159);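 further: 0% = growth of vehicle-treated control cultures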; conditions: S. cerevisiae rad14 strain growth inhibition, hits give high values
Procedure, shortened: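 Screen for anticancer potential: a yeast strain altered in DNA damage repair is grown with compound, and reduced growth is quantified against vehicle controls.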

[5] = NCI Yeast Anticancer Drug Screen. Data for the sgs1 mgt1 strain (AID 161);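 further: 0% = growth of cultures given vehicle only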; conditions: S. cerevisiae sgs1 mgt1 strain, hits give high values
Procedure, shortened: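 Yeast cells carrying a defined DNA-repair defect were exposed to test compounds. Growth inhibition was measured relative to vehicle-treated controls.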

[6] = NCI Yeast Anticancer Drug Screen. Data for the CLN2oe strain (AID 163);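 further: 0% = growth of vehicle-only control cultures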; conditions: S. cerevisiae CLN2oe strain, hits give high values
Procedure, shortened: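 Compounds are applied to yeast harbouring a defined cell-cycle control change; reduced growth compared with vehicle-treated controls gives the value.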

[7] = NCI Yeast Anticancer Drug Screen. Data for the cln2 rad14 strain (AID 165);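 further: 0% = growth equal to vehicle treated cultures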; conditions: S. cerevisiae cln2 rad14 strain, hits give high values
Procedure, shortened: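 Readout is yeast growth inhibition versus vehicle-treated controls, using a strain with cln2 and rad14 alterations exposed to compound.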

[8] = NCI Yeast Anticancer Drug Screen. Data for the bub3 strain (AID 167); conditions: S. cerevisiae bub3 mutant strain, hits give high values
Procedure, shortened: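 Screening used yeast with an engineered genetic alteration affecting cell cycle control. Compound-exposed cultures were compared with vehicle cultures, and reduced growth was taken as inhibition.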

[9] = NCI Yeast Anticancer Drug Screen. Data for the wt2 strain (AID 169);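 further: 0% = growth of vehicle-treated yeast cultures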; conditions: S. cerevisiae wt2 strain growth inhibition, hits give high values
Procedure, shortened: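 Against vehicle-treated controls, the growth of yeast exposed to each compound was compared, and the inhibition was recorded.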

[10] = NCI Yeast Anticancer Drug Screen. Data for the mlh1 strain (AID 171);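 further: 0% = growth of vehicle-treated control cultures of the same strain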; conditions: S. cerevisiae mlh1 strain growth inhibition, hits give high values
Procedure, shortened: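 Measured: yeast growth. Reference: vehicle-treated controls. Organism: strain with a defined alteration affecting DNA damage repair or cell cycle control, treated with compound.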

[11] = NCI Yeast Anticancer Drug Screen. Data for the sgs1 strain (AID 173);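 further: 0% = growth of vehicle-only control cultures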; conditions: S. cerevisiae sgs1 mutant, hits give high values
Procedure, shortened: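 Each compound was added to cultures of the altered yeast strain. Growth was recorded, and inhibition was derived by comparison with vehicle controls.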

[12] = NCI Yeast Anticancer Drug Screen. Data for the mlh1 rad18 strain (AID 175); conditions: S. cerevisiae mlh1 rad18 strain growth inhibition, hits give high values
Procedure, shortened: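 Genetically defined yeast (DNA repair-deficient) exposed to compounds; growth inhibition determined relative to vehicle.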

[13] = NCI Yeast Anticancer Drug Screen. Data for the rad18 strain (AID 177); conditions: S. cerevisiae rad18 mutant growth inhibition, hits give high values
Procedure, shortened: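 Vehicle-treated cultures served as the baseline for scoring compound-induced growth inhibition in DNA-repair-mutant yeast.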

[14] = NCI Yeast Anticancer Drug Screen. Data for the rad50EPP+ strain (AID 151);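 further: 0% = growth of vehicle-treated control cultures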; conditions: S. cerevisiae rad50 mutant strain, hits give high values
Procedure, shortened: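 Vehicle-normalised growth inhibition; rad50EPP+ yeast strain, altered in DNA damage repair, compound-treated.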

[15] = NCI Yeast Anticancer Drug Screen. Data for the mgt1 strain (AID 153); conditions: S. cerevisiae mgt1 mutant growth inhibition, hits give high values
Procedure, shortened: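 Vehicle-normalized growth inhibition is determined in mgt1 yeast, a strain selected for a defined alteration in DNA repair or cell cycle control.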

[16] = at 5.0 µM (retest, dose inferred, filed as 0.5)
[17] = at 50.0 µM (retest, dose inferred, filed as 5.0)

Measured: growth inhibition

Cc1ccc(Nc2nc3c(=O)n(C)c(=O)n(C)c3nc2Nc2ccc(C)cc2)cc1
inactive: [1]; at 1.2 µM 0% | [1]; at 3.7 µM -1% | [1]; at 11.0 µM 1% | [1]; at 33.0 µM -3% | [1]; at 100.0 µM 6% | [2]; at 1.2 µM -2% | [2]; at 3.7 µM 1% | [2]; [16] -13% | [2]; at 11.0 µM 2% | [2]; at 33.0 µM 0% | [2]; [17] 66% | [2]; at 100.0 µM 23% | [3]; at 1.2 µM -2% | [3]; at 3.7 µM 3% | [3]; [16] -9% | [3]; at 11.0 µM -2% | [3]; at 33.0 µM -4% | [3]; [17] 22% | [3]; at 100.0 µM 11% | [4]; at 1.2 µM 0% | [4]; at 3.7 µM -4% | [4]; at 11.0 µM -1% | [4]; at 33.0 µM -5% | [4]; at 100.0 µM 7% | [5]; [16] -2% | [5]; [17] 45% | [6]; at 1.2 µM -2% | [6]; at 3.7 µM 3% | [6]; at 11.0 µM -4% | [6]; at 33.0 µM -5% | [6]; at 100.0 µM -10% | [7]; [16] -14% | [7]; [17] 11% | [8]; at 1.2 µM -3% | [8]; at 3.7 µM -5% | [8]; [16] -9% | [8]; at 11.0 µM 0% | [8]; at 33.0 µM -1% | [8]; [17] 16% | [8]; at 100.0 µM 2% | [9]; at 1.2 µM 0% | [9]; at 3.7 µM -1% | [9]; at 11.0 µM -1% | [9]; at 33.0 µM -2% | [9]; at 100.0 µM 12% | [10]; at 1.2 µM 0% | [10]; at 3.7 µM -2% | [10]; at 11.0 µM 1% | [10]; at 33.0 µM -3% | [10]; at 100.0 µM 3% | [11]; at 1.2 µM -3% | [11]; at 3.7 µM 2% | [11]; at 11.0 µM 1% | [11]; at 33.0 µM 3% | [11]; at 100.0 µM 20% | [12]; [16] -14% | [13]; at 1.2 µM 2% | [13]; at 3.7 µM 0% | [13]; at 11.0 µM 11% | [13]; at 33.0 µM 4% | [13]; at 100.0 µM 46%
active: [2]; at 50.0 µM 92.5% | [3]; at 50.0 µM 95.3% | [5]; at 50.0 µM 92.8% | [7]; at 50.0 µM 79.3% | [8]; at 50.0 µM 94.5% | [12]; [17] 89% | [12]; at 50.0 µM 95.7%

CC(=O)Oc1cc(-c2cc(OC(C)=O)c(OC(C)=O)c3ccccc23)c2ccccc2c1OC(C)=O
active: [15]; at 100.0 µM 82% | [2]; [17] 82% | [2]; at 50.0 µM 83.5% | [2]; at 100.0 µM 86% | [3]; [17] 70% | [3]; at 50.0 µM 82.6% | [3]; at 100.0 µM 79% | [8]; [17] 93% | [8]; at 50.0 µM 86.8% | [8]; at 100.0 µM 87% | [9]; at 100.0 µM 86% | [10]; at 100.0 µM 93% | [11]; at 100.0 µM 82% | [12]; [17] 96% | [12]; at 50.0 µM 93.6% | [13]; at 100.0 µM 90%
inactive: [1]; at 1.2 µM 8% | [1]; at 3.7 µM 12% | [1]; at 11.0 µM 10% | [1]; at 33.0 µM 12% | [1]; at 100.0 µM 59% | [14]; at 1.2 µM 3% | [14]; at 3.7 µM 6% | [14]; at 11.0 µM 12% | [14]; at 33.0 µM 19% | [14]; at 100.0 µM 21% | [15]; at 1.2 µM 5% | [15]; at 3.7 µM 5% | [15]; at 11.0 µM 5% | [15]; at 33.0 µM 13% | [2]; at 1.2 µM 4% | [2]; at 3.7 µM 8% | [2]; [16] 22% | [2]; at 11.0 µM 12% | [2]; at 33.0 µM 24% | [3]; at 1.2 µM 2% | [3]; at 3.7 µM 9% | [3]; [16] 14% | [3]; at 11.0 µM 12% | [3]; at 33.0 µM 24% | [7]; [16] 7% | [7]; [17] 56% | [7]; at 50.0 µM 38% | [8]; at 1.2 µM 3% | [8]; at 3.7 µM 4% | [8]; [16] 17% | [8]; at 11.0 µM 7% | [8]; at 33.0 µM 26% | [9]; at 1.2 µM 10% | [9]; at 3.7 µM 9% | [9]; at 11.0 µM 8% | [9]; at 33.0 µM 11% | [10]; at 1.2 µM 1% | [10]; at 3.7 µM 3% | [10]; at 11.0 µM 6% | [10]; at 33.0 µM 23% | [11]; at 1.2 µM 7% | [11]; at 3.7 µM 10% | [11]; at 11.0 µM 11% | [11]; at 33.0 µM 16% | [12]; [16] 19% | [13]; at 1.2 µM 1% | [13]; at 3.7 µM 6% | [13]; at 11.0 µM 10% | [13]; at 33.0 µM 26%
